Reference: PubChem BioAssay (EPA / NIEHS)
Activity calls are given as the source filed them. How the source made its calls: active means hit-call score of the fitted dose curve at least 0.9, where 1 is the maximum; inactive means score below 0.9.

Legend:
Conditions in all cases: mRNA level, 48 h; actives raise or lower the signal
CYP4A11 (gene 1579) = assay: LTEA_HepaRG_CYP4A11: Life Technologies and Expression Analysis (LTEA) Assay for CYP4A11 using HepaRG (AID 2283486)
Outline: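 HepaRG, 48 h chem exposure, 8 conc (100 uM top, half-log), 0.5% DMSO vehicle; qRT-PCR readout, housekeeping-gene normalized; bidirectional curve fit vs DMSO baseline.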

[1] = read-out: Cytochrome P450 3A4 (Homo sapiens) (UniProt P08684); assay: LTEA_HepaRG_CYP3A4: Life Technologies and Expression Analysis (LTEA) Assay for CYP3A4 using HepaRG (AID 2283487)
Outline: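 CYP3A4 transcript measured by TaqMan qRT-PCR and normalized to three housekeeping genes after 48 h chemical exposure of human HepaRG cells. Top concentration 100 uM, half-log steps, 0.5% DMSO vehicle; gain or loss fitted against DMSO baseline.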

[2] = read-out: Pro-epidermal growth factor (Homo sapiens) (UniProt P01133); assay: LTEA_HepaRG_EGF: Life Technologies and Expression Analysis (LTEA) Assay for Epidermal growth factor (EGF) using HepaRG (AID 2283489)
Outline: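 HepaRG, 48 h dosing, 100 uM top, half-log x8, 0.5% DMSO. Readout: TaqMan qRT-PCR (Fluidigm array), housekeeping-normalized. Gain or loss of signal fit vs DMSO.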

[3] = read-out: Early growth response protein 1 (EGR1) transcription factor, EGR1 (gene 1958); assay: LTEA_HepaRG_EGR1: Life Technologies and Expression Analysis (LTEA) Assay for Early growth response protein 1 (EGR1) transcription factor using HepaRG (AID 2283490)
Outline: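 Read-out is EGR1 mRNA level by qRT-PCR, normalized to three housekeeping genes and analysed for gain or loss of signal against 0.5% DMSO. Source cells: human HepaRG, treated 48 h at up to 100 uM in half-log dilutions.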

[4] = read-out: Ezrin (EZR), EZR (gene 7430); assay: LTEA_HepaRG_EZR: Life Technologies and Expression Analysis (LTEA) Assay for Ezrin (EZR) using HepaRG (AID 2283491)
Outline: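 HepaRG, 48 h chemical exposure, 8-pt half-log series from 100 uM, 0.5% DMSO vehicle, duplicates. Read-out: EZR mRNA by TaqMan qRT-PCR (Fluidigm array), housekeeping-normalized; bidirectional curve fit vs DMSO baseline.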

[5] = read-out: Cytochrome P450 3A7 (Homo sapiens) (UniProt P24462); assay: LTEA_HepaRG_CYP3A7: Life Technologies and Expression Analysis (LTEA) Assay for CYP3A7 using HepaRG (AID 2283492)
Outline: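 Human HepaRG liver cells, 48 h post-plating, switched to serum-free induction medium and exposed in duplicate for 48 h. Dosing: 100 uM top, half-log dilutions, 8 points, 0.5% DMSO vehicle. Read-out: CYP3A7 mRNA, gain or loss fitted against DMSO baseline.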

CYP3A5 (gene 1577) = assay: LTEA_HepaRG_CYP3A5: Life Technologies and Expression Analysis (LTEA) Assay for CYP3A5 using HepaRG (AID 2283493)
Outline: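 mRNA induction or loss of CYP3A5 assessed in HepaRG after 48 h dosing, 100 uM top concentration, duplicate wells; TaqMan qRT-PCR with ACTB, GAPDH, POLR2A normalization; 0.5% DMSO as negative control.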

[6] = read-out: Fatty Acid-Binding Protein 1 (FABP1), FABP1 (gene 2168); assay: LTEA_HepaRG_FABP1: Life Technologies and Expression Analysis (LTEA) Assay for Fatty Acid-Binding Protein 1 (FABP1) using HepaRG (AID 2283494)
Outline: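 HepaRG, 48 h post-plating switched to serum-free induction medium, then dosed 48 h (duplicate, 8 pts, ≤100 uM, 0.5% DMSO). RNA → Fluidigm TaqMan qRT-PCR, FABP1 normed to ACTB/GAPDH/POLR2A. Bidirectional curve fit vs DMSO.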

[7] = read-out: Cytochrome P450 4A22 (Homo sapiens) (UniProt Q5TCH4); assay: LTEA_HepaRG_CYP4A22: Life Technologies and Expression Analysis (LTEA) Assay for Cytochrome P450 4A22 (CYP4A22) using HepaRG (AID 2283495)
Outline: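 Readout is CYP4A22 transcript induction or loss, quantified by qRT-PCR and normalized to ACTB, GAPDH and POLR2A. Human HepaRG cells receive test chemicals for 48 h at eight half-log concentrations from 100 uM in 0.5% DMSO.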

[8] = read-out: DNA damage-inducible transcript 3 (DDIT3), DDIT3 (gene 1649); assay: LTEA_HepaRG_DDIT3: Life Technologies and Expression Analysis (LTEA) Assay for DNA damage-inducible transcript 3 (DDIT3) using HepaRG (AID 2283488)
Outline: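 Changes in DDIT3 transcript, in either direction relative to 0.5% DMSO vehicle, were quantified by TaqMan qRT-PCR after 48 h chemical exposure of HepaRG cells at 8 concentrations, maximum 100 uM.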

Measured: AC50

Sequence of Cytochrome P450 3A4 (Homo sapiens) (P08684 whole entry, looked up): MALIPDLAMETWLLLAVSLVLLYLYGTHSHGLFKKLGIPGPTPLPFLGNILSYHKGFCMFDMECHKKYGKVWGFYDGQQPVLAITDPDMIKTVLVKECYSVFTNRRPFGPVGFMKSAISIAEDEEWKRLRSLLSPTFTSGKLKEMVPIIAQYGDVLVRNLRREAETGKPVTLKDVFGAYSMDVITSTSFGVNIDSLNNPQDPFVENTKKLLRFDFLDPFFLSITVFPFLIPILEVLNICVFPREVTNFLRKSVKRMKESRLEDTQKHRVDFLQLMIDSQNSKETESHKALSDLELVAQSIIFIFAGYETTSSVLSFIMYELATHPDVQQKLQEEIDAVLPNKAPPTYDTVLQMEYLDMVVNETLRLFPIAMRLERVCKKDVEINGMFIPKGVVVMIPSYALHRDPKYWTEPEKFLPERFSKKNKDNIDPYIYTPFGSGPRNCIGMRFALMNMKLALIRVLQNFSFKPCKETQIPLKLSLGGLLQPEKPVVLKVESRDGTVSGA
Sequence of Cytochrome P450 3A7 (Homo sapiens) (P24462 whole entry, looked up): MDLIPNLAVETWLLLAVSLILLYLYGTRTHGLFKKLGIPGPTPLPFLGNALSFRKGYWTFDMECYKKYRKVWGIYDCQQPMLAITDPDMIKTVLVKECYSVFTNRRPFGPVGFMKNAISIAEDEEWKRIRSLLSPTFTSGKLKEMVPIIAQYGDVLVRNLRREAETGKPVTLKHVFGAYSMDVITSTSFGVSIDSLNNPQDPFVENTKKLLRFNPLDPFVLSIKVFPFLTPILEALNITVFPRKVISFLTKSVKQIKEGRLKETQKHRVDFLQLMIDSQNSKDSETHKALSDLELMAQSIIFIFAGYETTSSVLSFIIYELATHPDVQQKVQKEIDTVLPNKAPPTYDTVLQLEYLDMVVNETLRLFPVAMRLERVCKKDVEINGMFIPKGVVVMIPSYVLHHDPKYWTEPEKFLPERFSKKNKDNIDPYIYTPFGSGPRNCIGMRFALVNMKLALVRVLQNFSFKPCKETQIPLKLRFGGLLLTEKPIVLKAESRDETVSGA

COc1ccc2cc(S(=O)(=O)N[C@H](CC(=O)N[C@H](Cc3ccc(CN4[C@H](C)CCC[C@@H]4C)cc3)C(=O)N(C)C(C)C)c3ccc4c(c3)OCO4)ccc2c1
inactive: [2] | [4]
active: CYP4A11 (gene 1579) 20.7 µM | [1] 24 µM | [3] 33.3 µM | [5] 25.2 µM | CYP3A5 (gene 1577) 22.1 µM | [6] 12.1 µM | [7] 2.63 µM

Oc1ccc2ccccc2c1
not listed: [8]
inactive: all other assays above

Cc1c2ccccc2c(C)c2c1ccc1ccccc12
active: CYP4A11 (gene 1579) 33.2 µM | [1] 78.8 µM | [8] 33.9 µM | [2] 19.9 µM | [5] 30.3 µM | CYP3A5 (gene 1577) 11.9 µM | [6] 50 µM | [7] 51.9 µM
inactive: [3] | [4]

CN1C(=O)N(c2ccccc2Br)Cc2cnc(Nc3ccc4c(c3)OCC(CO)O4)nc21 (configuration not stated)
active: CYP4A11 (gene 1579) 50 µM | [1] 89.6 µM | [8] 40.5 µM | [3] 24 µM | [5] 50 µM | CYP3A5 (gene 1577) 82.1 µM | [6] 58.8 µM | [7] 50 µM
inactive: [2] | [4]

Cc1occc1C(=O)Nc1ccc(C(=O)N2CCC(F)(F)/C(=C\C(=O)N3CCC(N4CCCCC4)CC3)c3ccccc32)cc1
active: CYP4A11 (gene 1579) 49 µM | [8] 42.3 µM | [7] 57.5 µM
inactive: all other assays above

c1ccc2n[nH]nc2c1
not listed: [5] | [7]
inactive: all other assays above

CC(C)(C)c1csc(-c2cc3cc(OCc4ccccc4CC(=O)O)ccc3o2)n1
inactive: [2] | [5]
active: CYP4A11 (gene 1579) 23.2 µM | [1] 76.1 µM | [3] 89.5 µM | [4] 82.3 µM | CYP3A5 (gene 1577) 81.3 µM | [6] 32.6 µM | [7] 23.3 µM

COc1cc(C(=O)NC2CCN(C)CC2)ccc1Nc1ncc2c(n1)N(C1CCCC1)CC(F)(F)C(=O)N2C
active: CYP4A11 (gene 1579) 3.34 µM | [8] 83 µM | [3] 9.31 µM | [4] 28.7 µM | [6] 6.44 µM | [7] 3.23 µM
inactive: [1] | [2] | CYP3A5 (gene 1577)

CCCOC(=O)c1cc(O)c(O)c(O)c1
active: CYP4A11 (gene 1579) 6.67 µM | [1] 1.14 µM | [6] 30.1 µM | [7] 4.41 µM
not listed: [4]
inactive: all other assays above

CCOC(=O)O[C@H](C)OC(=O)c1ccc2c(c1)cc(C(=O)NC1CCN(C(C)C)CC1)n2Cc1cc(-c2ccc(Cl)s2)on1
active: CYP4A11 (gene 1579) 47.2 µM
inactive: all other assays above

COCC(C)OCC(C)OCC(C)O (configuration not stated)
inactive: all assays above

Cc1cc(F)ccc1-c1cc(N2CC[C@@H](O)[C@H]2CO)ncc1N(C)C(=O)C(C)(C)c1cc(C(F)(F)F)cc(C(F)(F)F)c1
inactive: [5] | CYP3A5 (gene 1577)
active: CYP4A11 (gene 1579) 15.7 µM | [1] 0.588 µM | [8] 71.1 µM | [2] 5.44 µM | [3] 61.2 µM | [4] 20.8 µM | [6] 13.9 µM | [7] 16.4 µM

Cc1ncc(CO)c(CO)c1O
inactive: all assays above

OCCO
not listed: [2] | [7]
inactive: all other assays above

CCO[Si](CCCNC(N)=O)(OCC)OCC
inactive: all assays above

CCCCCCCCCC(=O)O
inactive: all assays above

O=C1CCC(C2CCCCC2)CC1
active: [1] 32.5 µM
inactive: all other assays above

CCCCCCCCCCCO
not listed: [8]
inactive: all other assays above

CCCCCCCC[Si](OCC)(OCC)OCC
inactive: all assays above

O=C1O[C@H]([C@@H](O)CO)C(O)=C1O
inactive: all assays above

Cc1cc2c(cc1C(F)(F)F)N(C(=O)Nc1ccc(Oc3cccnc3C)nc1)CC2
active: CYP4A11 (gene 1579) 52.6 µM | [1] 1.89 µM | CYP3A5 (gene 1577) 73.1 µM | [6] 11.6 µM | [7] 29.6 µM
inactive: all other assays above

CCCCCc1ccc(N)cc1
inactive: all assays above

Clc1cc(Cl)c2c(c1)N=C1CCCCCN1C2
active: [1] 11.1 µM | [5] 7.11 µM
inactive: all other assays above

CCCCCCCCN(C)CCCCCCCC
inactive: all assays above

Cc1ccc(C(C)C)cc1
not listed: [8]
inactive: all other assays above

COc1cccc([C@H](O)C2CCN(CCc3ccc(F)cc3)CC2)c1OC
active: [1] 50 µM | [8] 70.5 µM
inactive: all other assays above

CCCCCCCCCCCCO
inactive: all assays above

CCCCCCCCOc1ccc(C(=O)c2ccccc2)c(O)c1
inactive: all assays above

NC(=O)c1nc(-c2cccc(-c3cc(F)ccc3OCC(F)(F)C(F)(F)F)c2)n[nH]1
active: CYP4A11 (gene 1579) 12.3 µM | [1] 81.1 µM | [8] 78.1 µM | [3] 84.4 µM | [6] 50 µM | [7] 9.78 µM
inactive: [2] | [4] | [5] | CYP3A5 (gene 1577)

CCN(CC)C(=O)c1cc(S(=O)(=O)Cc2ccccc2)c(N2CCC(c3ccccc3)CC2)cc1N(CC)CCN(C)C
active: CYP4A11 (gene 1579) 30.5 µM | [1] 34.7 µM | [8] 22.9 µM | [3] 28.8 µM | [5] 1.9 µM | CYP3A5 (gene 1577) 32.2 µM
inactive: [2] | [4] | [6] | [7]

C[C@]12CC[C@@H]3c4ccc(O)cc4CC[C@H]3[C@@H]1CC[C@H]2O
active: CYP4A11 (gene 1579) 78.2 µM | [6] 74.3 µM | [7] 76 µM
not listed: [5]
inactive: all other assays above

O=C(O)Cc1cc(I)c(Oc2ccc(O)c(I)c2)c(I)c1
active: CYP4A11 (gene 1579) 74 µM | [1] 41.6 µM | [8] 78.9 µM | [5] 0.0294 µM | CYP3A5 (gene 1577) 0.0881 µM | [6] 89.8 µM | [7] 0.063 µM
inactive: [2] | [3] | [4]

O=c1[nH]sc2ccccc12
inactive: all assays above

Cc1cccc2ccccc12
inactive: all assays above

CC(C)(O)c1ccc(CNC(=O)c2cccnc2Oc2ccc3nonc3c2)cc1
active: [1] 8.42 µM | [5] 6.62 µM
not listed: [8]
inactive: all other assays above

CC[C@@H]1C[C@H](N(Cc2cc(C(F)(F)F)cc(C(F)(F)F)c2)C(C)=O)c2cc(C(F)(F)F)ccc2N1C(=O)OC(C)C
active: CYP4A11 (gene 1579) 15.6 µM | [1] 0.29 µM | [5] 0.435 µM | [6] 4.3 µM | [7] 9.62 µM
inactive: all other assays above

CCN(Cc1cccnc1)C(=O)c1cccc(Cl)c1[C@]1(C)C(=O)N(Cc2ccc(OC)cc2OC)c2ccc(Cl)cc21
active: CYP4A11 (gene 1579) 16.7 µM | [1] 25.9 µM | [8] 11.5 µM | [2] 15.5 µM | [5] 24.1 µM | [6] 22.3 µM | [7] 14.4 µM
inactive: [3] | [4] | CYP3A5 (gene 1577)

CN(C[C@@H](CC[N+]12CCC(C3CCCCC3)(CC1)CC2)c1ccc(Cl)c(Cl)c1)C(=O)c1cc(C(F)(F)F)cc(C(F)(F)F)c1
active: CYP4A11 (gene 1579) 21.1 µM | [1] 30.9 µM | [8] 12.1 µM | [3] 54.4 µM | [5] 28.6 µM | CYP3A5 (gene 1577) 68.8 µM | [6] 12.5 µM | [7] 22.4 µM
inactive: [2] | [4]
